Among the test systems are NCI-H23 lung; NCI-H226 lung; NCI-H322M lung; HOP-62 NSCLC; NCI-H460 lung; HOP-92 NSCLC; NCI-H522 lung; A549/ATCC NSCLC; 786-0 renal; COLO 205 colon.
What all share (experiment): NCI-60 one-dose screen, 48 h (100 = growth as untreated, 0 = no growth, -100 = all killed)
Details in all cases: 10 µM unless noted

Consider 17 compounds from PubChem BioAssay (NCI).

Compounds without any hit were thinned out: in the full panel of roughly 83,000, 20% have a hit.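 The test compound was applied at a single concentration to cells in 96-well plates for 48 hours, and percent growth was recorded.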 Calls of active or inactive are those of the source. The calls were made as follows: active = growth percent below 10; inactive = the rest.

In the case of `COCCNC(=O)c1ccc(-c2nc3ccc4[nH]ncc4c3c3c2CCCC3)cc1`, the growth in the test with NCI-H23 lung is 43.5% (inactive); with NCI-H226 lung, 50.7% (inactive); in the test on NCI-H322M lung, 29.1% (inactive); in the test with HOP-62 NSCLC it was 40.1% (inactive); in the test with NCI-H460 lung it was 27.1% (inactive); in the test with HOP-92 NSCLC, 56.8% (inactive). For the same compound, the growth in the test with NCI-H522 lung is 30.6% (inactive); with A549/ATCC NSCLC, 30.4% (inactive); with 786-0 renal, 31.7% (inactive); in the test with COLO 205 colon, 27.7% (inactive).
`OCCOCCN(Cc1ccccn1)Cc1cc(I)cc(I)c1O`: the growth in the test with NCI-H23 lung is 90.2% (inactive); in the test with NCI-H226 lung it was 83.1% (inactive); in the test on NCI-H322M lung, 82.9% (inactive); with HOP-62 NSCLC it was 84.9% (inactive); with NCI-H460 lung, 59.5% (inactive); in the test with HOP-92 NSCLC, 90.2% (inactive). Moreover, the growth in the test on NCI-H522 lung is 74.4% (inactive); in the test on A549/ATCC NSCLC, 88.5% (inactive); in the test with 786-0 renal, 85.2% (inactive); with COLO 205 colon, 107% (inactive).
With `CO[C@]12C=C/C(=C(/C(=O)OCc3cccnc3)C(=O)CCCCCCCC[C@@]3(OC)C=C/C(=C(/C(=O)OCc4cccnc4)C(=O)CCCCCCCC1)O3)O2`, the growth in the test on NCI-H23 lung is -53.1% (active); in the test with NCI-H226 lung, -45.6% (active); in the test with NCI-H322M lung, 18.3% (inactive); in the test on HOP-62 NSCLC, 30.9% (inactive); in the test on NCI-H460 lung it was 3.19% (active); in the test on HOP-92 NSCLC, 2.61% (active). Further, the growth was -4.14% (active) with NCI-H522 lung, 10.7% (inactive) with A549/ATCC NSCLC, -38.4% (active) in the test with 786-0 renal and -0.264% (active) in the test on COLO 205 colon.
Turning to `Cc1nc2sc(C(=O)Nc3ccccc3)c(N)c2cc1C(=O)c1ccccc1`, the growth is 64.4% (inactive) in the test with NCI-H23 lung; 31.3% (inactive) in the test on NCI-H226 lung; 39.4% (inactive) in the test on NCI-H322M lung; 34.5% (inactive) in the test on HOP-62 NSCLC; 6.08% (active) with NCI-H460 lung; 59.8% (inactive) in the test on HOP-92 NSCLC. Besides, the growth in the test on NCI-H522 lung is 50.2% (inactive); in the test with A549/ATCC NSCLC it was 23.7% (inactive); with 786-0 renal it was 44.4% (inactive); in the test on COLO 205 colon it was -25% (active).
With `Cc1cc(=O)[nH]c2c(C#N)cnn12`, the growth with NCI-H23 lung was 102% (inactive); with NCI-H226 lung it was 96.4% (inactive); in the test with NCI-H322M lung, 101% (inactive); in the test on HOP-62 NSCLC, 105% (inactive); with NCI-H460 lung, 104% (inactive); in the test with HOP-92 NSCLC, 109% (inactive). Further, the growth was 89.1% (inactive) in the test on NCI-H522 lung, 97.5% (inactive) in the test with A549/ATCC NSCLC, 105% (inactive) in the test on 786-0 renal and 114% (inactive) in the test with COLO 205 colon.
Turning to `Cc1ccc(-c2nc3nc(-c4ccc(F)cc4)nc(N4CCNCC4)c3o2)cc1`, the growth in the test on NCI-H23 lung is 94.4% (inactive); with NCI-H226 lung it was 116% (inactive); with NCI-H322M lung, 87.7% (inactive); in the test on HOP-62 NSCLC it was 77.6% (inactive); in the test on NCI-H460 lung it was -84.6% (active); in the test with HOP-92 NSCLC it was 90.8% (inactive). Also, the growth with NCI-H522 lung was 79.8% (inactive); in the test with A549/ATCC NSCLC it was 27.2% (inactive); with 786-0 renal, -92.8% (active); with COLO 205 colon, -78.1% (active).
Consider `COc1cc(-c2cc(-c3ccc(N(C)C)cc3)nc(N3CCC(O)CC3)c2C#N)cc(OC)c1OC`, for which the growth was 3.6% (active) in the test with NCI-H23 lung; -6.93% (active) in the test with NCI-H226 lung; 25.8% (inactive) in the test on NCI-H322M lung; 41.4% (inactive) with HOP-62 NSCLC; -27.9% (active) in the test with NCI-H460 lung; -25% (active) with HOP-92 NSCLC. Further, the growth in the test with NCI-H522 lung was -36.3% (active); in the test on A549/ATCC NSCLC, 11.5% (inactive); with 786-0 renal, -3.55% (active); with COLO 205 colon, -17.2% (active).
With `COc1cc(-c2nc(SCC(C)C)nc(Nc3cccc4ccccc34)c2C#N)cc(OC)c1OC`, the growth is 102% (inactive) in the test on NCI-H23 lung; 82.5% (inactive) in the test on NCI-H226 lung; 101% (inactive) with NCI-H322M lung; 87.2% (inactive) with HOP-62 NSCLC; 82.3% (inactive) in the test on NCI-H460 lung; 92.9% (inactive) with HOP-92 NSCLC. The growth in the test with NCI-H522 lung was 89.2% (inactive); with A549/ATCC NSCLC, 88.4% (inactive); with 786-0 renal it was 103% (inactive); in the test with COLO 205 colon it was 95.3% (inactive).
In the case of `COc1cc(CNS(=O)(=O)c2ccc(C)cc2)ccc1OCc1cn(-c2ccc(Br)cc2)nn1`, the growth with NCI-H23 lung is 103% (inactive); in the test on NCI-H226 lung it was 93.5% (inactive); in the test with NCI-H322M lung it was 101% (inactive); in the test on HOP-62 NSCLC, 92.4% (inactive); with NCI-H460 lung, 110% (inactive); in the test with HOP-92 NSCLC, 112% (inactive). The growth in the test on NCI-H522 lung is 91.8% (inactive); with A549/ATCC NSCLC, 99.5% (inactive); with 786-0 renal it was 109% (inactive); in the test with COLO 205 colon it was 120% (inactive).
Regarding `Cc1ccc(NC(=S)NNC(=S)NNc2ccccc2)cc1C`, the growth with NCI-H23 lung was 99.9% (inactive); with NCI-H226 lung, 99.7% (inactive); in the test on NCI-H322M lung, 85.5% (inactive); in the test with HOP-62 NSCLC it was 106% (inactive); with NCI-H460 lung it was 96.3% (inactive); with HOP-92 NSCLC, 55.4% (inactive). Besides, the growth in the test with NCI-H522 lung is 86.3% (inactive); in the test on A549/ATCC NSCLC, 101% (inactive); in the test with 786-0 renal, 114% (inactive); with COLO 205 colon, 107% (inactive).
In the case of `COc1cc(C(=O)n2nc(N3CCN(C)CC3)c3cc(N)ccc32)cc(OC)c1OC`, the growth in the test with NCI-H23 lung is 38.3% (inactive); with NCI-H226 lung, 47.6% (inactive); with NCI-H322M lung, 58.6% (inactive); with HOP-62 NSCLC, 32.5% (inactive); with NCI-H460 lung it was 38.8% (inactive); in the test with HOP-92 NSCLC it was 43% (inactive). Moreover, the growth in the test on NCI-H522 lung is -7.31% (active); with A549/ATCC NSCLC, 65.3% (inactive); in the test with 786-0 renal, 24.7% (inactive); with COLO 205 colon, 107% (inactive).
Consider `COc1ccc(C(=O)Nc2cccc(C3CC(=O)c4c(cc(OC)c(OC)c4OC)O3)c2)cc1` (stereo not given), for which the growth in the test on NCI-H23 lung was 35.2% (inactive); with NCI-H226 lung, 25% (inactive); in the test with NCI-H322M lung it was 37.8% (inactive); with HOP-62 NSCLC, 14.1% (inactive); in the test with NCI-H460 lung, 4.37% (active); in the test on HOP-92 NSCLC it was 34.3% (inactive). Besides, the growth in the test on NCI-H522 lung is -37.1% (active); in the test on A549/ATCC NSCLC, 28.5% (inactive); in the test on 786-0 renal, 13.8% (inactive); in the test with COLO 205 colon it was -5% (active).
On to `O=C(O)/C(=C\c1ccc(Cl)cc1)c1ccc(Cl)cc1`, for which the growth in the test with NCI-H23 lung is 90.8% (inactive); with NCI-H226 lung, 99.1% (inactive); with NCI-H322M lung it was 92.2% (inactive); in the test with HOP-62 NSCLC, 104% (inactive); in the test with NCI-H460 lung it was 97.5% (inactive); with HOP-92 NSCLC it was 67.7% (inactive). Also, the growth in the test on NCI-H522 lung was 81.9% (inactive); with A549/ATCC NSCLC, 88.5% (inactive); in the test with 786-0 renal, 90.3% (inactive); with COLO 205 colon, 117% (inactive).
Turning to `C=C(C)[C@@H]1CC[C@]2(C(=O)NCCNCCN)CC[C@]3(C)[C@H](CC[C@@H]4[C@@]5(C)C/C(=C/c6ccncc6)C(=O)C(C)(C)[C@@H]5CC[C@]43C)[C@@H]12`, the growth is 97.2% (inactive) in the test on NCI-H23 lung; 100% (inactive) in the test on NCI-H226 lung; 94.2% (inactive) in the test with NCI-H322M lung; 101% (inactive) in the test on HOP-62 NSCLC; 99.2% (inactive) with NCI-H460 lung; 75.5% (inactive) with HOP-92 NSCLC. Besides, the growth is 94.7% (inactive) in the test on NCI-H522 lung, 99.9% (inactive) in the test on A549/ATCC NSCLC, 90.2% (inactive) in the test with 786-0 renal and 88.9% (inactive) in the test on COLO 205 colon.
Consider `Cc1ccc(-c2nc(/C=C3/C(=O)Nc4ccccc43)c3ccccn23)cc1`, for which the growth in the test with NCI-H23 lung was 72.6% (inactive); with NCI-H226 lung, 88.7% (inactive); in the test with NCI-H322M lung, 88% (inactive); in the test with HOP-62 NSCLC it was 91.8% (inactive); in the test with NCI-H460 lung it was 40.7% (inactive); in the test with HOP-92 NSCLC, 105% (inactive). The growth with NCI-H522 lung was 57.7% (inactive); with A549/ATCC NSCLC, 75.1% (inactive); in the test with 786-0 renal it was 104% (inactive); in the test on COLO 205 colon, 92.2% (inactive).
Take `COc1ccc(C(=S)N2CCN(c3ccccc3Cl)CC2)cc1OC`: the growth with NCI-H23 lung is 117% (inactive); in the test with NCI-H226 lung, 98.1% (inactive); with NCI-H322M lung it was 86.6% (inactive); in the test on HOP-62 NSCLC it was 90.9% (inactive); with NCI-H460 lung, 115% (inactive); with HOP-92 NSCLC, 86% (inactive). Moreover, the growth in the test on NCI-H522 lung was 85.8% (inactive); in the test with A549/ATCC NSCLC it was 115% (inactive); with 786-0 renal, 97.5% (inactive); with COLO 205 colon, 99.5% (inactive).
In the case of `O=C(Nc1cccc([N+](=O)[O-])c1)c1cc2ccccc2cc1O`, the growth in the test with NCI-H23 lung is -0.282% (active); with NCI-H226 lung, 1.25% (active); in the test with NCI-H322M lung, 14.8% (inactive); in the test on HOP-62 NSCLC it was 0.534% (active); with NCI-H460 lung, 3.41% (active); with HOP-92 NSCLC, -9.02% (active). Besides, the growth with NCI-H522 lung was -3.91% (active); in the test on A549/ATCC NSCLC, 11.1% (inactive); in the test with 786-0 renal it was 8.07% (active); with COLO 205 colon it was -66.1% (active).
